# In PubChem BioAssay (EPA / NIEHS):
# Calls of active or inactive are those of the source. How the source made its calls: active means hit-call score of the fitted dose curve at least 0.9, where 1 is the maximum; inactive means score below 0.9.
# Read-out: Monokine induced gamma interferon (MIG), CXCL9 (gene 4283)
# Assay: BSK_SAg_MIG: BioMAP Diversity Plus: SAg Assay for Monokine induced gamma interferon (MIG) Biomarker Activity (AID 2283092)
# Conditions: primary human HUVEC with PBMC; actives raise or lower the signal
# Outline: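 HUVEC plus human PBMC co-culture, chemicals dosed and MIG (CXCL9) quantified by ELISA at 24 h. Bidirectional curve fitting against DMSO as negative control and baseline, so both gain and loss of signal count as activity.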
SMILES,outcome,AC50
Cc1ccc2n[nH]nc2c1,inactive,–
CCCCCCCCC=O,inactive,–
OC[C@H]1O[C@H](O[C@]2(CCl)O[C@H](CCl)[C@@H](O)[C@@H]2O)[C@H](O)[C@@H](O)[C@H]1Cl,inactive,–
COC(=O)c1ccc(C)cc1,inactive,–
O=C1OC2(c3cc(Br)c(O)c(Br)c3Oc3c2cc(Br)c(O)c3Br)c2c(Cl)c(Cl)c(Cl)c(Cl)c21,–,23.1 µM (active)
CC(=O)Nc1ccccc1O,inactive,–
CC(=O)OCCC(C)CC(C)(C)C (stereo not drawn),inactive,–
COc1cc(C=O)ccc1OC(=O)C(C)C,inactive,–
CCc1c(C)cc(N)c(CC)c1N,inactive,–
CCCCC(CC)COC(=O)/C=C\C(=O)OCC(CC)CCCC (stereo not drawn),inactive,–
CC(=O)[C@H]1CC[C@H]2[C@@H]3CC=C4C[C@@H](O)CC[C@]4(C)[C@H]3CC[C@]12C,inactive,–
CCCCCCCCCC=O,inactive,–
O=P(c1ccccc1)(c1ccccc1)c1ccccc1,inactive,–
C=C(C)C(=O)O[C@H]1C[C@@H]2CC[C@@]1(C)C2(C)C,–,36.3 µM (active)
CCn1c2ccccc2c2cc(N)ccc21,inactive,–
CC(C)Oc1ccccc1O,inactive,–
N#Cc1ccc(CC(=NNC(=O)Nc2ccc(OC(F)(F)F)cc2)c2cccc(C(F)(F)F)c2)cc1,inactive,–
CCCCC/C=C/C=C/C=O,–,35.6 µM (active)
CCC(=O)OCc1ccccc1,inactive,–
O=[N+]([O-])c1cc(C(F)(F)F)ccc1Cl,inactive,–
C=CCOC(=O)CCC1CCCCC1,inactive,–
CC(=O)O[C@]1(C(C)=O)CC[C@H]2[C@@H]3C[C@H](C)C4=CC(=O)CC[C@]4(C)[C@H]3CC[C@@]21C,inactive,–
c1ccc2sc(SN(C3CCCCC3)C3CCCCC3)nc2c1,inactive,–
